Laboratory results: PubChem BioAssay (EPA / NIEHS)
Results filed as inconclusive are left out. The source made the active and inactive calls. How the source made its calls, unless noted: active means hit-call score of the fitted dose curve at least 0.9, where 1 is the maximum; inconclusive means response in the unintended direction; inactive means score below 0.9.

Experiments:
[1] = ATG_TCF_b_cat_CIS: Attagene CIS-FACTORIAL HepG2 Assay for human T-Cell-Factor with beta-catenin (TCF/b-cat) (AID 2282965; active means hit-call score of the fitted dose curve at least 0.9, where 1 is the maximum; inactive means score below 0.9); conditions: HepG2 TCF/beta-catenin cis-reporter transcription, actives raise or lower the signal
In short: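 Endogenous transcription factor activity is captured through cis-promoter reporter constructs transiently introduced into human HepG2 liver cells. Induced reporter mRNA is measured after 24 h and fitted bidirectionally relative to DMSO.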

[2] = ATG_TAL_CIS: Attagene CIS-FACTORIAL HepG2 Assay for human TAL Basal Promoter (AID 2282966; active means hit-call score of the fitted dose curve at least 0.9, where 1 is the maximum; inactive means score below 0.9;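 further: background control endpoint measuring basal TAL promoter reporter mRNA not a specific factor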); conditions: HepG2 Attagene cis-factorial TAL promoter reporter; actives raise or lower the signal
In short: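 HepG2, transient MRTU transfection, 24 h compound exposure; RNA → oligo(dT) RT → PCR → 6-FAM primer extension → HpaI digest → CE fluorescence. Bidirectional curve fit vs DMSO. Background-control readout.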

[3] = ATG_VDRE_CIS: Attagene CIS-FACTORIAL HepG2 Assay for human Vitamin D Receptor Element (VDRE) (AID 2282968; active means hit-call score of the fitted dose curve at least 0.9, where 1 is the maximum; inactive means score below 0.9); conditions: HepG2 VDRE cis-reporter transcription, actives raise or lower the signal
In short: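 Measures endogenous factor activity through cis-element-driven reporter transcripts in transiently transfected HepG2. Cells are treated 24 h; reporter mRNA is quantified by RT-PCR and capillary electrophoresis; fitting is bidirectional.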

[4] = target: X-box-binding protein 1 (Homo sapiens) (UniProt P17861); experiment: ATG_Xbp1_CIS: Attagene CIS-FACTORIAL HepG2 Assay for human X-box Binding Protein 1 (XBP1) (AID 2282972; active means hit-call score of the fitted dose curve at least 0.9, where 1 is the maximum; inactive means score below 0.9); conditions: HepG2 XBP1 cis-element reporter, Attagene multiplex; actives raise or lower the signal
In short: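 Changes in reporter transcript abundance, read by RT-PCR and capillary electrophoresis, reflect endogenous transcription factor activity. Transfected HepG2 cells received compound for 24 hours; DMSO defined baseline for bidirectional analysis.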

[5] = target: Glucocorticoid receptor (Homo sapiens) (UniProt P04150); experiment: ATG_GR_TRANS: Attagene TRANS-FACTORIAL HepG2 Assay for human Glucocorticoid Receptor (GR) (AID 2282978); conditions: HepG2 Attagene TRANS GR reporter, mRNA transcription;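 further: activators score as hits since higher reporter transcript over DMSO is fitted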
In short: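 Readout is reporter transcript from a chimeric GR-Gal4 acting on GAL4-UAS in transfected human HepG2 liver cells after 24 h exposure, quantified by RT-PCR and capillary electrophoresis. Activation fitted upward against DMSO.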

[6] = target: Oxysterols receptor LXR-alpha (Homo sapiens) (UniProt Q13133); experiment: ATG_LXRa_TRANS: Attagene TRANS-FACTORIAL HepG2 Assay for human Liver X Receptor alpha (LXRa) (AID 2282980); conditions: HepG2 Attagene TRANS reporter, LXRa transactivation
In short: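 Read-out: reporter transcript levels by RT-PCR plus capillary electrophoresis, fluorescence intensity. Transiently transfected HepG2, exogenous NR-GAL4 chimera, GAL4-UAS reporters; 24 h compound exposure. Activity = increase over DMSO negative control.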

[7] = ATG_M_06_TRANS: Attagene TRANS-FACTORIAL HepG2 Assay for M06 Transcription Factor (Internal Marker) (AID 2282983); conditions: HepG2 Attagene TRANS M06 internal marker reporter
In short: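 Read-out: fluorescent reporter cDNA fragments resolved by capillary electrophoresis after RT-PCR and HpaI cut. Source cells were HepG2 carrying transfected multi-reporter GAL4 constructs, dosed 24 h. Increase over DMSO control analysed.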

[8] = target: Transcriptional activator Myb (Homo sapiens) (UniProt P10242); experiment: ATG_Myb_CIS: Attagene CIS-FACTORIAL HepG2 Assay for human Myeloblastosis (Myb) Proto-Oncogene Transcription Factor (AID 2282986; active means hit-call score of the fitted dose curve at least 0.9, where 1 is the maximum; inactive means score below 0.9); conditions: HepG2 Attagene CIS-FACTORIAL Myb reporter transcription; actives raise or lower the signal
In short: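 Reporter mRNA is quantified by RT-PCR and capillary electrophoresis 24 h after dosing HepG2 cells transfected with cis-regulated reporter units, which track endogenous transcription factor activity. Gain and loss of signal are fitted versus DMSO baseline.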

[9] = target: Nuclear receptor subfamily 1 group I member 3 (Homo sapiens) (UniProt Q14994); experiment: ATG_CAR_TRANS: Attagene TRANS-FACTORIAL HepG2 Assay for human Constitutive Androstane Receptor (CAR) (AID 2282969); conditions: HepG2 Attagene TRANS-FACTORIAL CAR reporter;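 further: activators raise reporter mRNA above DMSO so AC50 marks induction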
In short: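 Signal is reporter mRNA induction relative to DMSO, measured 24 h after dosing by RT-PCR with fluorescent primer extension and capillary electrophoresis. Human HepG2 liver cells carried transiently transfected chimeric NR-Gal4/GAL4-UAS reporter constructs.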

[10] = ATG_M_19_TRANS: Attagene TRANS-FACTORIAL HepG2 Assay for M19 Transcription Factor (Internal Marker) (AID 2282974); conditions: HepG2 Attagene TRANS-FACTORIAL M19 internal marker reporter
In short: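 Background-control readout: after 24 h chemical exposure of transfected HepG2 carrying GAL4-driven reporter units, RNA was reverse-transcribed, amplified, fluorescently labeled and sized by capillary electrophoresis; gain-of-signal fit against DMSO.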

[11] = ATG_M_32_TRANS: Attagene TRANS-FACTORIAL HepG2 Assay for M32 Transcription Factor (Internal Marker) (AID 2282984); conditions: HepG2 Attagene TRANS M32 internal marker reporter;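 further: transcript level of a background control reporter unit measured by RT-PCR and capillary electrophoresis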
In short: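 Cell-based TRANS-format assay in HepG2: exogenous chimeric GAL4 reporter units transiently expressed, compounds applied 24 h. Reporter mRNA detected by RT-PCR plus capillary electrophoresis; this readout is an internal background marker.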

[12] = ATG_TGFb_CIS: Attagene CIS-FACTORIAL HepG2 Assay for human Transforming Growth Factor (TGF) (AID 2282967; active means hit-call score of the fitted dose curve at least 0.9, where 1 is the maximum; inactive means score below 0.9); conditions: HepG2 Attagene CIS TGFb reporter, mRNA transcription; actives raise or lower the signal
In short: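 After a 24-hour incubation with compound, transfected HepG2 cells were lysed for RNA; reporter cDNA was amplified, fluorescently end-labeled and separated by CE. DMSO served as baseline for bidirectional fits.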

[13] = target: Estrogen receptor (Homo sapiens) (UniProt P03372); experiment: ATG_ERa_TRANS: Attagene TRANS-FACTORIAL HepG2 Assay for human Estrogen Receptor alpha (ERa) (AID 2282970); conditions: HepG2 Attagene TRANS ERa GAL4 reporter, mRNA
In short: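 Reporter mRNA induction after 24 hours, detected by fluorescent RT-PCR and capillary electrophoresis, gives the read-out. Cells are HepG2 transiently transfected with GAL4-UAS reporter transcription units responding to chimeric NR-Gal4. Activity is taken as gain of signal over DMSO baseline.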

[14] = ATG_GAL4_TRANS: Attagene TRANS-FACTORIAL HepG2 Assay for GAL4 (Internal Marker) (AID 2282976); conditions: HepG2 Attagene TRANS GAL4 internal marker reporter
In short: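 RT-PCR/capillary electrophoresis readout of reporter mRNA. HepG2, transient MRTU transfection (GAL4-UAS reporters), 24 h compound exposure. Background-control endpoint, positive direction vs DMSO baseline.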

[15] = target: Hepatocyte nuclear factor 4-alpha (Homo sapiens) (UniProt P41235); experiment: ATG_HNF4a_TRANS: Attagene TRANS-FACTORIAL HepG2 Assay for human Hepatocyte Nuclear Factor 4 alpha (HNF4a) (AID 2282982); conditions: HepG2 HNF4a transactivation reporter, mRNA readout
In short: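 Multiplexed reporter assay: transfected HepG2, 24 h exposure, total RNA → oligo(dT) RT → PCR → 6-FAM extension → HpaI digest → CE fluorescence. DMSO = negative control.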

[16] = target: Nuclear receptor subfamily 4 group A member 2 (Homo sapiens) (UniProt P43354); experiment: ATG_NURR1_TRANS: Attagene TRANS-FACTORIAL HepG2 Assay for human Nuclear Receptor Related Protein 1 (NURR1) (AID 2282985); conditions: HepG2 Attagene TRANS reporter, mRNA readout
In short: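 Measures transcriptional activation by an exogenous NR-Gal4 chimera in transfected HepG2 liver cells. After 24 h, reporter RNA is reverse-transcribed, amplified and resolved by capillary electrophoresis; DMSO defines baseline.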

[17] = target: Estrogen-related receptor gamma (Homo sapiens) (UniProt P62508); experiment: ATG_ERRg_TRANS: Attagene TRANS-FACTORIAL HepG2 Assay for human Estrogen-Related Receptor gamma (ERRg) (AID 2282977); conditions: HepG2 Attagene TRANS reporter, ERRg transactivation;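 further: hits increase reporter signal over DMSO so potencies reflect activators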
In short: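 Exogenous NR-Gal4 chimera activity was assessed in HepG2 cells bearing transfected GAL4-UAS reporters. After 24 h dosing, total RNA underwent RT-PCR, fluorescent primer extension and HpaI digestion before capillary electrophoresis, with gain of signal scored against DMSO.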

[18] = target: Bile acid receptor (Homo sapiens) (UniProt Q96RI1); experiment: ATG_FXR_TRANS: Attagene TRANS-FACTORIAL HepG2 Assay for Farnesoid X Receptor (FXR) (AID 2282979); conditions: HepG2 Attagene TRANS FXR-GAL4 reporter transcription;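 further: hits raise reporter mRNA above DMSO so AC50 marks FXR activation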
In short: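 Read-out: fluorescent reporter transcripts quantified by capillary electrophoresis after RT-PCR of total RNA. Source cells were HepG2 transiently carrying chimeric NR-GAL4 plus GAL4-UAS reporter units, dosed 24 h. Activity fitted upward relative to DMSO baseline.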

[19] = target: Oxysterols receptor LXR-beta (Homo sapiens) (UniProt P55055); experiment: ATG_LXRb_TRANS: Attagene TRANS-FACTORIAL HepG2 Assay for human Liver X Receptor beta (LXRb) (AID 2282981); conditions: HepG2 Attagene TRANS GAL4-LXRb reporter, mRNA
In short: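 After 24 h of chemical treatment, transfected HepG2 cells yield total RNA; reporter cDNA is PCR-amplified, FAM-labelled, HpaI-cut and run on capillary electrophoresis. Signal reflects chimeric LXRb-Gal4 activity on GAL4-UAS reporters.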

[20] = target: Steroid hormone receptor ERR1 (Homo sapiens) (UniProt P11474); experiment: ATG_ERRa_TRANS: Attagene TRANS-FACTORIAL HepG2 Assay for human Estrogen-Related Receptor alpha (ERRa) (AID 2282971); conditions: HepG2 Attagene TRANS reporter, ERRa transactivation
In short: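 Transfected HepG2, 24 h dosing, ERRa-Gal4 chimera driving GAL4-UAS reporter. Readout: reporter mRNA via RT-PCR plus capillary electrophoresis (fluorescence). Positive direction vs DMSO control.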

Measured: AC50

Chain of Transcriptional activator Myb (Homo sapiens) (P10242 whole entry, looked up): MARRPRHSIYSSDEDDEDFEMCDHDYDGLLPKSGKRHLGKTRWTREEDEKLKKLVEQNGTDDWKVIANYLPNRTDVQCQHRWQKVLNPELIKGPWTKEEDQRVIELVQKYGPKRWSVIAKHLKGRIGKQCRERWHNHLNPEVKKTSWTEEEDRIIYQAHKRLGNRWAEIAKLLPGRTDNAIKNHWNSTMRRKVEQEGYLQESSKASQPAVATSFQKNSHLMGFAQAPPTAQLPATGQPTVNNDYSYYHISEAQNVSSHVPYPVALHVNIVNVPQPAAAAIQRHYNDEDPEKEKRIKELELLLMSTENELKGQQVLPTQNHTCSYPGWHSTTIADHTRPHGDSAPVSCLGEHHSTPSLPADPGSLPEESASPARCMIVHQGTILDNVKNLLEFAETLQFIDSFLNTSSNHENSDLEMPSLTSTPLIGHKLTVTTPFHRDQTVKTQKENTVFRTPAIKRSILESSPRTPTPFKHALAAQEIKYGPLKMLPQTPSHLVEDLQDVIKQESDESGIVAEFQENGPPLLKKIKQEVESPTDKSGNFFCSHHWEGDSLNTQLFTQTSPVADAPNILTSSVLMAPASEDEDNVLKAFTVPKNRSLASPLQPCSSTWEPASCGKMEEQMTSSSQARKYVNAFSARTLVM
Chain of Nuclear receptor subfamily 4 group A member 2 (Homo sapiens) (P43354 whole entry, looked up, the tested form may be a part): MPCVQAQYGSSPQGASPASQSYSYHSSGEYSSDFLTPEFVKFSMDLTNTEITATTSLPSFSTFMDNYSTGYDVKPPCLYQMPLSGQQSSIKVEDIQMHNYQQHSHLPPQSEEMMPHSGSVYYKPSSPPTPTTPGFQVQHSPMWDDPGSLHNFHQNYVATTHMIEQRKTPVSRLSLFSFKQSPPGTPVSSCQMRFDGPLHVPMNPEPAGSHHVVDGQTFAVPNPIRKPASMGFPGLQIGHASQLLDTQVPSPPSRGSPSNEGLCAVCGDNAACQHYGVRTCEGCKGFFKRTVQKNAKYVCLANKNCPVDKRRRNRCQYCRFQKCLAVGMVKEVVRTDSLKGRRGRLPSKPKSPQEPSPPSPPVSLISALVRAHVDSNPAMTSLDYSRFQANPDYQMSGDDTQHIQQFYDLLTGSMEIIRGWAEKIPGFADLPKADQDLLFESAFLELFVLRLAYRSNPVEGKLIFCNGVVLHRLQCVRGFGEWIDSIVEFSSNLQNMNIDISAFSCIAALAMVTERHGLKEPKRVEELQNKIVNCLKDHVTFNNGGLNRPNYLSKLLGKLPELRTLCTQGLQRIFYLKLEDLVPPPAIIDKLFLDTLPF
Chain of Bile acid receptor (Homo sapiens) (Q96RI1 whole entry, looked up, the tested form may be a part): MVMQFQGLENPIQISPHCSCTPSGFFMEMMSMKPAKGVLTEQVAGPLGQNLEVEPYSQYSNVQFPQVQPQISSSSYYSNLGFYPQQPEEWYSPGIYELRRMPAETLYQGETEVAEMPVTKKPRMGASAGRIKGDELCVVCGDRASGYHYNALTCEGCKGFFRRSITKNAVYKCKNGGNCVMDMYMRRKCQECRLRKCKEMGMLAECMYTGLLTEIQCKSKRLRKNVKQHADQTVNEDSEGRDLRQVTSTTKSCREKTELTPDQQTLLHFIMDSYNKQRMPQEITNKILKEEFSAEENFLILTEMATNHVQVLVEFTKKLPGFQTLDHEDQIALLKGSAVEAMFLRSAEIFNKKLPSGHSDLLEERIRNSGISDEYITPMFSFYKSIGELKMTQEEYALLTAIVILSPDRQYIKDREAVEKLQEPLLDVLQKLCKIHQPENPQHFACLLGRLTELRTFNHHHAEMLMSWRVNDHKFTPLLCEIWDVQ
Chain of Glucocorticoid receptor (Homo sapiens) (P04150 whole entry, looked up, the tested form may be a part): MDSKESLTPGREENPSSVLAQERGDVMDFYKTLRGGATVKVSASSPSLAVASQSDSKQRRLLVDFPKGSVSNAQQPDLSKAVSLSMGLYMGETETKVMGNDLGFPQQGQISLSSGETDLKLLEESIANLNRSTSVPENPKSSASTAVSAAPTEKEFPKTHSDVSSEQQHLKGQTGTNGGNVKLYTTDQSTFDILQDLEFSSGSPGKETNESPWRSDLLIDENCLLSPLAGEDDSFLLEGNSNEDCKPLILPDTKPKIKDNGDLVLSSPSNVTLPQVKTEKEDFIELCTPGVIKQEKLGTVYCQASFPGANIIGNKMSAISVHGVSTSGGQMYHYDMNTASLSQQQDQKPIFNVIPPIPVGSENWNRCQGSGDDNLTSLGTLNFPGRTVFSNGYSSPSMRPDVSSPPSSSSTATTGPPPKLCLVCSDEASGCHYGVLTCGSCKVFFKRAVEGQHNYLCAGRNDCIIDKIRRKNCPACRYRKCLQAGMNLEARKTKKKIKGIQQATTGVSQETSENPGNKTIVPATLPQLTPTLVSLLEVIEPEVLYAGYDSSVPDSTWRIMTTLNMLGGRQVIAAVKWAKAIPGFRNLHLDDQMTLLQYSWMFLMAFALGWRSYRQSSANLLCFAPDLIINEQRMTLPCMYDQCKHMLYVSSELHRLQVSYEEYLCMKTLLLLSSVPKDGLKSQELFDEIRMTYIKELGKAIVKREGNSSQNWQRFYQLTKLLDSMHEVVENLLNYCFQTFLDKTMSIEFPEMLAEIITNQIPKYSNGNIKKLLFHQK
Chain of Hepatocyte nuclear factor 4-alpha (Homo sapiens) (P41235 whole entry, looked up): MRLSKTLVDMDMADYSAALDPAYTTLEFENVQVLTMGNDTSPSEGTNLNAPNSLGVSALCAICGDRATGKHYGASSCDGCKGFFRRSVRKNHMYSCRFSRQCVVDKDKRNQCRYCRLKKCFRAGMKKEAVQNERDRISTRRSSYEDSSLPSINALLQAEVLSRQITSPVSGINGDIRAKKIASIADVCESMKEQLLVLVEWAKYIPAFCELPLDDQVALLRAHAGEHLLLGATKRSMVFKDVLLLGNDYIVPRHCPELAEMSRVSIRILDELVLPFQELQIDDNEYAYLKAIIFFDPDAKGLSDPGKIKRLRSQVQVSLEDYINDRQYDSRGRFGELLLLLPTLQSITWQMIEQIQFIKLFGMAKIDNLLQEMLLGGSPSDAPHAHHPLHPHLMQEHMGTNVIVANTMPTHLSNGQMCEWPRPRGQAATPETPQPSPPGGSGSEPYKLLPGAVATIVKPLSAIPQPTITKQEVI
Chain of Oxysterols receptor LXR-alpha (Homo sapiens) (Q13133 whole entry, looked up, the tested form may be a part): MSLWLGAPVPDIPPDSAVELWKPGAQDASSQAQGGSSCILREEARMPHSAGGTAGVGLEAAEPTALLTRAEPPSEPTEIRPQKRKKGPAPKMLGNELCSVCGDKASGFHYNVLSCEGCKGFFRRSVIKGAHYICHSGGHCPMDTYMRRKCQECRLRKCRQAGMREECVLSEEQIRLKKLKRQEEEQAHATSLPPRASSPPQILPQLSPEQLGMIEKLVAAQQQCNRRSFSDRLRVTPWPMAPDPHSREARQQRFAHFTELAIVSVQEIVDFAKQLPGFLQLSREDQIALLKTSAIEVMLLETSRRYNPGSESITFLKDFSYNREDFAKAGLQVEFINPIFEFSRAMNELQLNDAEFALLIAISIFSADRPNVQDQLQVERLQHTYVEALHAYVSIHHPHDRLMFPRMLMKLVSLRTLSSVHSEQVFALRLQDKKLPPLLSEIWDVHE
Chain of X-box-binding protein 1 (Homo sapiens) (P17861 whole entry, looked up): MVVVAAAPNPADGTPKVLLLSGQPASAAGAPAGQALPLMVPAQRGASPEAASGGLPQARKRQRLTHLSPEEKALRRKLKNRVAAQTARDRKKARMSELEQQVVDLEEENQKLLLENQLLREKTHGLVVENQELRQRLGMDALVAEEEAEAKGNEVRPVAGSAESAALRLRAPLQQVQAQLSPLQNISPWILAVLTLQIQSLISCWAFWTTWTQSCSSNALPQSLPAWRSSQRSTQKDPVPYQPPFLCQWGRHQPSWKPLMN
Chain of Nuclear receptor subfamily 1 group I member 3 (Homo sapiens) (Q14994 whole entry, looked up, the tested form may be a part): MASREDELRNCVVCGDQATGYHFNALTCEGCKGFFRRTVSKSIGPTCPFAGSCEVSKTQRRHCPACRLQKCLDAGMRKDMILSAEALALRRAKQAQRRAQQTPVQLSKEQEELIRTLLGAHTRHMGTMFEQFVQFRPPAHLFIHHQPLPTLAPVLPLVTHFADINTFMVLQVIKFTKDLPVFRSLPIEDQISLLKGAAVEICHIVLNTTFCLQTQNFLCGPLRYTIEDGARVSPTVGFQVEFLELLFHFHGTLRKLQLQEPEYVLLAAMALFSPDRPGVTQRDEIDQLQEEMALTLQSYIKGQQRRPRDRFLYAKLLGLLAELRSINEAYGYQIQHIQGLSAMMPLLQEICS
Chain of Estrogen receptor (Homo sapiens) (P03372 whole entry, looked up, the tested form may be a part): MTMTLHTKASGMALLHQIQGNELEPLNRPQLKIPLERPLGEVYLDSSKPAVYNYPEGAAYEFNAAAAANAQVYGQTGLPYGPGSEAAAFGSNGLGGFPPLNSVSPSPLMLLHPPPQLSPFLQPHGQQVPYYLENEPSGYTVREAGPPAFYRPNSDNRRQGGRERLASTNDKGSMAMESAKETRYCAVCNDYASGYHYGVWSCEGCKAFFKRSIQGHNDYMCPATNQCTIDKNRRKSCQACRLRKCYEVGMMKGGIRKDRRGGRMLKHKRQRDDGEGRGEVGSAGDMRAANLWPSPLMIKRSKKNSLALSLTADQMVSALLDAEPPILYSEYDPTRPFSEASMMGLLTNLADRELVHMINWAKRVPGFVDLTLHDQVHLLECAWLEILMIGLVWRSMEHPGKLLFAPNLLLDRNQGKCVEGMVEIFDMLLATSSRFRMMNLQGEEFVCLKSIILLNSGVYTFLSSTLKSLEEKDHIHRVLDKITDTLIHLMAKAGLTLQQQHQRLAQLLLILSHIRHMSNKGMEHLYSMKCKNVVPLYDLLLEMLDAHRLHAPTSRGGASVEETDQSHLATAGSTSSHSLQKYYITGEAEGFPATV

Cc1cc(=O)[nH]c(=O)[nH]1
inactive: [1] | [2] | [3] | [4] | [5] | [6] | [7] | [8]

C[Si]1(C)O[Si](C)(C)O[Si](C)(C)O[Si](C)(C)O[Si](C)(C)O1
inactive: [1] | [2] | [3] | [9] | [4] | [10] | [5] | [7] | [11] | [8]

Nc1ccc(C(=O)O)cc1
inactive: [1] | [2] | [12] | [13] | [10] | [14] | [15] | [11] | [16] | [8]

CC(C)CCCCCOC(=O)CS
inactive: [1] | [2] | [9] | [14] | [5] | [15] | [7] | [11] | [16] | [8]

CN(C)c1ccc2nc3ccc(=[N+](C)C)cc-3sc2c1
inactive: [1] | [2] | [13] | [4] | [10] | [17] | [18] | [6] | [19] | [15] | [7] | [16] | [8]

CCN(CC)c1cccc(C)c1
inactive: [1] | [3] | [13] | [20] | [4] | [10] | [14] | [17] | [5] | [6] | [19] | [11] | [16] | [8]

CC(C)=CCCC(C)=CC#N
inactive: [2] | [12] | [3] | [9] | [13] | [4] | [10] | [14] | [5] | [6] | [7] | [11] | [16] | [8]

CCc1occc(=O)c1O
inactive: [1] | [2] | [13] | [4] | [18] | [7] | [8]

COC(=O)c1ccccc1C
inactive: [1] | [12] | [4] | [10] | [16] | [8]

Nc1nc(N)nc(-c2ccccc2)n1
inactive: [1] | [12] | [13] | [4] | [10] | [5] | [6] | [15] | [7] | [11] | [16] | [8]

CCCCCCCCCCCC(C)=O
active: [1] 161 µM | [12] 166 µM
inactive: [3] | [4] | [10] | [14] | [5] | [18] | [15] | [8]
